Experimental data taken from PubChem BioAssay (EPA / NIEHS).
Records with an inconclusive call do not appear. Calls of active or inactive are those of the source. Rule for the calls, unless noted: active = hit-call score of the fitted dose curve at least 0.9, where 1 is the maximum; inactive = score below 0.9.

Tested on: SRY-box transcription factor 17 (SOX17) Protein Expression, Deisenroth Lab, SOX17 (gene 64321)
Test: CCTE_Deisenroth_DEVTOX-GLR_legacy_Sox17: (Legacy) CCTE's DevTox GLR-Endo Assay Evaluation of SRY-box transcription factor 17 (SOX17) Protein Expression, Deisenroth Lab (AID 2284341)
Conditions: actives raise or lower the signal
In short: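 Percent SOX17-positive cells, scored by high-content imaging as mean intensity exceeding pluripotent-control median by 5x BMAD, divided by cell count. Human RUES2-GLR endoderm differentiation, 48 h, two exposures 24 h apart, 1 nM–200 uM; DMSO-referenced bidirectional fitting.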

Row | Compound | AC50 | outcome
1 | CCCCc1oc2ccccc2c1C(=O)c1cc(I)c(OCCN(CC)CC)c(I)c1 | 20.8 µM (active) | –
2 | CN(C)CCOC(c1ccccc1)c1ccccc1 | 58.1 µM (active) | –
3 | CN(Cc1cnc2nc(N)nc(N)c2n1)c1ccc(C(=O)N[C@@H](CCC(=O)O)C(=O)O)cc1 | – | inactive
4 | O=C1NS(=O)(=O)c2ccccc21 | – | inactive
5 | CC(=O)Nc1ccc(O)cc1 | – | inactive

Tested on: not listed separately
Test: CCTE_Mundy_HCI_iCellGluta_NOG_NeuriteCount: CCTE's Neurite Outgrowth Assay in iCellGluta cells for Neurite Count, Mundy Lab (AID 2284342; active = hit-call score of the fitted dose curve at least 0.9, where 1 is the maximum;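 note: chemical exposure about 48 hours starting 2 hours after plating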)
Conditions: not given

Row | Compound | AC50 | outcome
6 | CC(C)c1c(C(=O)Nc2ccccc2)c(-c2ccccc2)c(-c2ccc(F)cc2)n1CC[C@@H](O)C[C@@H](O)CC(=O)O | 0.094 µM (active) | –
7 | O=P(O)(O)CCC(F)(F)C(F)(F)C(F)(F)C(F)(F)C(F)(F)C(F)(F)C(F)(F)C(F)(F)F | – | inactive
8 | O=P(O)(O)CCC(F)(F)C(F)(F)C(F)(F)C(F)(F)C(F)(F)C(F)(F)F | – | inactive
9 | C=CC(=O)OCCC(F)(F)C(F)(F)C(F)(F)C(F)(F)C(F)(F)C(F)(F)C(F)(F)C(F)(F)F | – | inactive
10 | O=C(CC(=O)C(F)(F)C(F)(F)C(F)(F)F)c1cccs1 | – | inactive
11 | OCC(F)(F)C(F)(F)C(F)(F)C(F)(F)C(F)(F)C(F)(F)C(F)(F)C(F)(F)C(F)(F)C(F)(F)C(F)(F)F | – | inactive

Tested on: SERPINA7 (gene 6906)
Test: CCTE_GLTED_hTBG: CCTE's human Thyroxine-binding Globulin (TBG) Inhibition Assay, Great Lakes Toxicology and Ecology Division (GLTED) Lab (AID 2284343; active = hit-call score of the fitted dose curve at least 0.9, where 1 is the maximum;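 note: active chemicals lower fluorescence versus DMSO baseline by displacing probe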)
Conditions: not given
In short: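 Cell-free binding assay in which human TBG is incubated with test chemical for 2 hours and displacement of the fluorescent probe ANSA is read at 380 nm excitation/475 nm emission. Activity is fitted against DMSO as the negative control.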

Row | Compound | AC50
12 | CCCCCCCCCC=CCC1CC(=O)OC1=O (stereo not given) | 60.7 µM (active)
13 | O=C(c1ccccc1)c1ccccc1 | 40.2 µM (active)
14 | CCCCCCCCCCCCOC(=O)c1cc(O)c(O)c(O)c1 | 4.45 µM (active)
15 | Cc1cc(Cc2cc(C)cc(C(C)(C)C)c2O)c(O)c(C(C)(C)C)c1 | 2.6 µM (active)
16 | CCCCc1ccc2ccccc2c1S(=O)(=O)O | 22 µM (active)
17 | O=P(O)(O)CCC(F)(F)C(F)(F)C(F)(F)C(F)(F)C(F)(F)C(F)(F)C(F)(F)C(F)(F)F | 95.6 µM (active)
18 | O=C(CC(=O)C(F)(F)C(F)(F)C(F)(F)F)c1cccs1 | 14.1 µM (active)
19 | COc1cc([N+](=O)[O-])ccc1N | 37 µM (active)
20 | O=C(O)C(F)(F)OC(F)(F)C(F)(F)OC(F)(F)C(F)(F)OC(F)(F)C(F)(F)C(F)(F)C(F)(F)F | 20.8 µM (active)
21 | Cc1[nH]nc2c1N=C(c1ccccc1Cl)c1cc([N+](=O)[O-])ccc1N2 | 0.482 µM (active)

Tested on: SRY-box transcription factor 2 (SOX2) Protein Expression, Deisenroth Lab, SOX2 (gene 6657)
Test: CCTE_Deisenroth_DEVTOX-GLR_legacy_Sox2: (Legacy) CCTE's DevTox GLR-Endo Assay Evaluation of SRY-box transcription factor 2 (SOX2) Protein Expression, Deisenroth Lab (AID 2284346)
Conditions: not given
In short: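 RUES2-GLR human pluripotent cells seeded 24 h, then differentiated 48 h in defined media with two chemical doses 24 h apart (10-point, 1 nM–200 uM). Fixed, nuclear-stained, imaged; % Sox2+ cells (>5x BMAD over endoderm control median), DMSO-subtracted, fitted upward.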

Row | Compound | AC50 | outcome
22 | CCCCc1oc2ccccc2c1C(=O)c1cc(I)c(OCCN(CC)CC)c(I)c1 | 29.9 µM (active) | –
23 | CN(C)CCOC(c1ccccc1)c1ccccc1 | 100 µM (active) | –
24 | CN(Cc1cnc2nc(N)nc(N)c2n1)c1ccc(C(=O)N[C@@H](CCC(=O)O)C(=O)O)cc1 | 0.0109 µM (active) | –
25 | O=C1NS(=O)(=O)c2ccccc21 | – | inactive
26 | CC(=O)Nc1ccc(O)cc1 | – | inactive

Tested on: not listed separately
Test: Tanguay_ZF_120hpf_MO24: Oregon State University Tanguay Lab 24 Hour Post-fertilization zebrafish Assay for Mortality (AID 2284389)
Conditions: not given
In short: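 Dechorionated wild-type zebrafish embryos, 1 per well, statically exposed from 6 hpf at 28C, 0.64% DMSO final. Mortality scored as binary present/absent at 24 hpf by brightfield microscopy, relative to DMSO.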

Row | Compound | outcome
27 | CN(CCO)S(=O)(=O)C(F)(F)C(F)(F)C(F)(F)C(F)(F)C(F)(F)C(F)(F)C(F)(F)C(F)(F)F | inactive
28 | O=P(O)(O)CCC(F)(F)C(F)(F)C(F)(F)C(F)(F)C(F)(F)C(F)(F)C(F)(F)C(F)(F)F | inactive
29 | O=C(O)CCC(F)(F)C(F)(F)C(F)(F)C(F)(F)C(F)(F)F | inactive
30 | O=P(O)(O)CCC(F)(F)C(F)(F)C(F)(F)C(F)(F)C(F)(F)C(F)(F)F | inactive
31 | C=CC(=O)OCCC(F)(F)C(F)(F)C(F)(F)C(F)(F)C(F)(F)C(F)(F)C(F)(F)C(F)(F)F | inactive
32 | O=C(CC(=O)C(F)(F)C(F)(F)C(F)(F)F)c1cccs1 | inactive
33 | O=C(O)C(F)(F)OC(F)(F)C(F)(F)OC(F)(F)C(F)(F)OC(F)(F)C(F)(F)C(F)(F)C(F)(F)F | inactive
34 | OCC(F)(F)C(F)(F)C(F)(F)C(F)(F)C(F)(F)C(F)(F)C(F)(F)C(F)(F)C(F)(F)C(F)(F)C(F)(F)F | inactive

Tested on: not listed separately
Test: Tanguay_ZF_120hpf_DP24: Oregon State University Tanguay Lab 24 Hour Post-fertilization zebrafish Assay for Delayed Development (AID 2284390)
Conditions: not given
In short: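 Dechorionated 5D wild-type zebrafish embryos exposed statically from 6 hpf, one per well, 0.64% DMSO final, 28 C, sealed and dark. Developmental progression scored at 24 hpf by brightfield as binary present/absent; dead embryos excluded.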

Row | Compound | outcome
35 | CN(CCO)S(=O)(=O)C(F)(F)C(F)(F)C(F)(F)C(F)(F)C(F)(F)C(F)(F)C(F)(F)C(F)(F)F | inactive
36 | O=P(O)(O)CCC(F)(F)C(F)(F)C(F)(F)C(F)(F)C(F)(F)C(F)(F)C(F)(F)C(F)(F)F | inactive
37 | O=C(O)CCC(F)(F)C(F)(F)C(F)(F)C(F)(F)C(F)(F)F | inactive
38 | O=P(O)(O)CCC(F)(F)C(F)(F)C(F)(F)C(F)(F)C(F)(F)C(F)(F)F | inactive
39 | C=CC(=O)OCCC(F)(F)C(F)(F)C(F)(F)C(F)(F)C(F)(F)C(F)(F)C(F)(F)C(F)(F)F | inactive
40 | O=C(CC(=O)C(F)(F)C(F)(F)C(F)(F)F)c1cccs1 | inactive
41 | O=C(O)C(F)(F)OC(F)(F)C(F)(F)OC(F)(F)C(F)(F)OC(F)(F)C(F)(F)C(F)(F)C(F)(F)F | inactive
42 | OCC(F)(F)C(F)(F)C(F)(F)C(F)(F)C(F)(F)C(F)(F)C(F)(F)C(F)(F)C(F)(F)C(F)(F)C(F)(F)F | inactive

Tested on: not listed separately
Test: Tanguay_ZF_120hpf_CRAN: Oregon State University Tanguay Lab 120 Hour Post-fertilization zebrafish Assay for Craniofacial Malformation (AID 2284397)
Conditions: not given
In short: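 Dechorionated Tropical 5D wild-type zebrafish embryos, one per well, were statically exposed from 6 to 120 hpf at 28C in 0.64% DMSO, with 5uM trimethyltin chloride as positive control. Craniofacial malformation was scored present/absent by brightfield microscopy, relative to DMSO.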

Row | Compound | AC50 | outcome
43 | CN(CCO)S(=O)(=O)C(F)(F)C(F)(F)C(F)(F)C(F)(F)C(F)(F)C(F)(F)C(F)(F)C(F)(F)F | 29.5 µM (active) | –
44 | O=P(O)(O)CCC(F)(F)C(F)(F)C(F)(F)C(F)(F)C(F)(F)C(F)(F)C(F)(F)C(F)(F)F | – | inactive
45 | O=C(O)CCC(F)(F)C(F)(F)C(F)(F)C(F)(F)C(F)(F)F | – | inactive
46 | O=P(O)(O)CCC(F)(F)C(F)(F)C(F)(F)C(F)(F)C(F)(F)C(F)(F)F | – | inactive
47 | C=CC(=O)OCCC(F)(F)C(F)(F)C(F)(F)C(F)(F)C(F)(F)C(F)(F)C(F)(F)C(F)(F)F | – | inactive
48 | O=C(CC(=O)C(F)(F)C(F)(F)C(F)(F)F)c1cccs1 | – | inactive
49 | O=C(O)C(F)(F)OC(F)(F)C(F)(F)OC(F)(F)C(F)(F)OC(F)(F)C(F)(F)C(F)(F)C(F)(F)F | – | inactive
50 | OCC(F)(F)C(F)(F)C(F)(F)C(F)(F)C(F)(F)C(F)(F)C(F)(F)C(F)(F)C(F)(F)C(F)(F)C(F)(F)F | – | inactive
